Compound activity as filed in PubChem.
Most compounds without a hit are left out; they make up all but 2.2% or so of the library.
PLC-gamma1 inh = PLC-gamma1 (human) inhibition, primary screen. inhibition, % at 12.2 µM. AID 720700. hit rate 0.84% among 370,000. purified PLC-gamma1, fluorogenic substrate, fluorescence
Target sequence (P19174 whole entry, looked up): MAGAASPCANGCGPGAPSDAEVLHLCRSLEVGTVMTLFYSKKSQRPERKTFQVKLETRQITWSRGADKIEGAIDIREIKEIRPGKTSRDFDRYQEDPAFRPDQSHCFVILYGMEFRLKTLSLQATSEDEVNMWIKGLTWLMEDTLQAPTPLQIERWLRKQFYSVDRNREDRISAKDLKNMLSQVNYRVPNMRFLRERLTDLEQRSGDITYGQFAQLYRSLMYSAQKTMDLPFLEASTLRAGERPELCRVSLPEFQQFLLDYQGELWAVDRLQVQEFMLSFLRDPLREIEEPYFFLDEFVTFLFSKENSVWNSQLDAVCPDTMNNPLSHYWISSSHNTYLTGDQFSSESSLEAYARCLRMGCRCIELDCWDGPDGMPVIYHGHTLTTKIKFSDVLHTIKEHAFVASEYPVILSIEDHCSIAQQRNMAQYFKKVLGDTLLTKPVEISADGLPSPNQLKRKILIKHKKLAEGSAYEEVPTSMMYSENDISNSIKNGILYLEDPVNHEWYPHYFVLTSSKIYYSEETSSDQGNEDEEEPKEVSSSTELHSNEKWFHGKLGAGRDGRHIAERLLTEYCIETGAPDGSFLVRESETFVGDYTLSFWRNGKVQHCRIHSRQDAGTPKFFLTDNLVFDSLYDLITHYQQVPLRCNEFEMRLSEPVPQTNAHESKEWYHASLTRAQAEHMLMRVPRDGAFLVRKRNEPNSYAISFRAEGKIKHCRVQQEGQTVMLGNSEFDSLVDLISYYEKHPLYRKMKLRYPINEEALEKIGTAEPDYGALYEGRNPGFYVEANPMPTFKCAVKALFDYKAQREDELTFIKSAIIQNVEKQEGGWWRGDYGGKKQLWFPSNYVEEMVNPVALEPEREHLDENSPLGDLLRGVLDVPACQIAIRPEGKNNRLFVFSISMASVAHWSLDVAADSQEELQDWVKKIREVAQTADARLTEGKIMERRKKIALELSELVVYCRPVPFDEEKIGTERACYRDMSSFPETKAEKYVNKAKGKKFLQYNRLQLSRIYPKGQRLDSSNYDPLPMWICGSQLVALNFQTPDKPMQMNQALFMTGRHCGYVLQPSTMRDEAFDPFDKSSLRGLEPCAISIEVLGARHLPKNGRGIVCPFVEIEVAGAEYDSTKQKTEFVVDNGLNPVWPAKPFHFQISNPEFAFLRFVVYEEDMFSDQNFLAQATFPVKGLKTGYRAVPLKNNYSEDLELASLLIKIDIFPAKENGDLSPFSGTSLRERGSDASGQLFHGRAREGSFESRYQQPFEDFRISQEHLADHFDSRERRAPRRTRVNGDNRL
Rce1 inh = blocks yeast Ras-converting enzyme; yeast membranes, quenched prenylated peptide cleavage fluorescence; AID 2563; Q03530; calls only; hit rate 0.27% among 290,000;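 active means fall in fluorescence gain of 50% or more versus controls, with final raw signal at or below 3038400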;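 further: plate controls were neutral control wells for no effect and wells lacking membranes for full effect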
GC-B act = GC-B (human) receptor activation. hit rate 0.11% among 370,000. HEK293-GC-B cells, CNP EC30, cGMP TR-FRET; 0% at EC30 CNP, 100% saturating CNP. P20594. AID 1920062. activation, % at 10 µM;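 active means activation at 10 µM reaching about 35% in either raw or pattern-adjusted values, limit read from the data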
PLCb3 inh = inhibitors of human phospholipase C beta3 | hit rate 0.18% among 370,000 | inhibition, % at 12.2 µM | Purified PLC-beta3, fluorogenic substrate, fluorescence | Q01970; in the data active means inhibition above about 11%;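 further: 0% = median of compound wells on plate and 100% = full blocker control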
NPR1 activator = GC-A (human) enzyme activation; HEK293 GC-A cells, cGMP TR-FRET, EC30 ANP; 0% at EC30 ANP, 100% saturating ANP; activation, % at 10 µM; hit rate 0.14% among 370,000; in the data active means activation above about 40%
PfM18AAP inh = PfM18AAP enzyme inhibition | hit rate 1.2% among 290,000 | AID 1822 | inhibition, % at 7.35 µM | recombinant PfM18AAP, H-Glu-NHMec fluorogenic cleavage;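 active means inhibition above the campaign mean inhibition over all tested compounds plus 3 SD, cut at about 28% in these data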;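 further: 0% = plate median of test compound wells and 100% = 2 mM ZnCl2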
PLCgamma1 ctr = PLC-gamma1 inhibition, counter-screen for PLC-beta3 hits; shares compounds with PLC-gamma1 inh; purified PLC-gamma1, fluorogenic substrate, fluorescence; inhibition, % at 12.3 µM; hit rate 3.1% among 3,300; AID 743258
PLCbeta3 conf = confirmation of human PLC-beta3 inhibitors; shares compounds with PLC-gamma1 inh; inhibition, % at 12.3 µM; hit rate 1% among 3,300; AID 743261; purified PLC-beta3, fluorogenic substrate fluorescence; in the data active means inhibition above about 11%
Starred values were filed as active, the others as inactive; i = inactive; . = no result given. Unless noted, no stated cut-off is given here; in the data, active means inhibition above about 9.5%; inactive means the rest.

SMILES	PLC-gamma1 inh	Rce1 inh	GC-B act	PLCb3 inh	NPR1 activator	PfM18AAP inh	PLCgamma1 ctr	PLCbeta3 conf
Cc1n[nH]c(=S)n(/N=C/c2cccc([N+](=O)[O-])c2)c1=O	1.5	i	-4.4	-5.2	-1.0	6.0	.	.
O=S(=O)(c1ccccc1)c1cnn(-c2ccccc2)c1-c1ccc(F)cc1	-1.7	i	-4.2	14.7*	2.0	-7.6	-5.9	12.5*
COc1cccc(NC(=O)N2CCN(c3nnnn3-c3ccccc3)CC2)c1	10.5*	i	2.1	5.1	-0.6	-0.9	4.9	-0.1
CC1(C)Cc2c(sc(NC(=O)COc3cccc4ccccc34)c2C#N)C(C)(C)N1	7.8	i	2.8	-9.3	-0.9	-5.2	.	.
Cc1cc(C)nc(NS(=O)(=O)c2ccc(N)cc2)n1	0.2	i	3.9	1.4	2.2	2.8	.	.
Cc1cnc(C(=O)OCC(=O)NCc2ccc3c(c2)OCO3)cn1	3.3	i	-1.8	11.5*	2.0	-9.5	-3.2	-3.5
CCN(C(=O)COC(=O)c1ccc(OCc2c(C)noc2C)cc1)c1ccccc1	14.0*	i	7.2	2.5	1.7	-5.9	-1.2	-0.1
CCCCc1nc2ccccc2c(=O)n1NC(=O)c1c(O)c2c(n(CC(C)C)c1=O)CCCC2	12.5*	i	3.4	-0.5	-1.4	-7.5	-2.9	-2.9
O=C(C[n+]1cccc2ccccc21)c1ccccc1	-8.5	i	2.8	-10.6	-2.2	4.2	.	.
O=C1OCCC1Sc1nnc(-c2ccco2)o1 (stereo not drawn)	-0.8	i	-1.6	-1.1	-0.4	0.1	.	.
CC(C)(C)N(NC(=O)Nc1ccccc1)C(=O)c1ccccc1	12.8*	i	-1.8	8.4	-2.1	0.7	-4.0	1.7
O=C1C(=O)N(Cc2ccc(-c3ccc(F)nc3)cc2)c2ccc(OC(F)(F)F)cc21	-5.7	.	-20.6	-3.9	-21.6	.	.	.
CCNC(=O)N(C)[C@H]1C[C@H]2c3[nH]c4cccc(-c5cccc(F)c5)c4c3CCN2C(=O)[C@H]1[C@H](C)O	-496.5	.	12.2	i	-1.2	.	.	.
O=C(/C=C/c1cccc([N+](=O)[O-])c1)NCc1cccnc1	2.6	.	2.7	11.2*	-0.7	1.5	-5.9	-0.3
C/C(=N\Nc1nc(-c2cc(C)ccc2C)cs1)c1cc2ccccc2oc1=O	10.4*	i	-1.1	3.6	0.6	-4.0	-19.1	-20.2
COc1ccc([N+](=O)[O-])cc1NC(=O)CSCc1ccccc1C	2.5	i	-0.1	2.9	0.8	-3.9	.	.
COc1ccc(S[C@]2(C(=O)N3CCN(C(C)=O)CC3)CC(=O)N(C(=O)/C=C/c3ccccc3)[C@@H]2c2ccc(OC)cc2)cc1	-0.4	.	14.6	-1.6	2.0	.	.	.
O=C(COC(=O)/C=C/c1cccc(F)c1)NNC(=O)c1ccccc1	10.7*	i	-0.1	3.9	4.5	1.4	-10.3	-5.1
CCOC(=O)CC[C@@H]1CC[C@]2(CCCN(C(=O)C(C)(C)C)C2)O1	0.4	.	-0.3	2.5	1.3	.	.	.
O=S(=O)(NCCOCCNS(=O)(=O)c1ccccc1)c1ccccc1	11.0*	i	1.2	4.9	2.3	-0.7	6.3	-1.5
Cc1ccc2c(CN3CCC(C)CC3)cc(=O)oc2c1C	0.8	i	14.6	-13.6	11.2	-6.4	.	.
O=C(NNC(=O)c1csc(-c2cccnc2)n1)c1ccccc1	9.6*	i	-1.7	-4.7	1.5	-3.0	-1.9	1.1
Oc1ccc2ccccc2c1N=Nc1ccccn1	6.1	i	-11.2	-2.6	-0.9	10.5	.	.
O=C(CC1CCCC1)N1CC[C@H]2[C@H](CCCN2Cc2ccccc2)C1	1.8	.	5.3	3.1	2.3	.	.	.
COc1ccc([N+](=O)[O-])cc1NC(=O)CSCc1ccc(Br)cc1	10.6*	i	-7.2	4.9	-1.0	2.1	-2.9	-2.5
Fc1ccc(-c2cc(-c3cccs3)cc(-c3ccccc3)n2)cc1	13.9*	i	-7.3	-3.0	-2.7	-6.2	5.4	-0.4
